Pf growth 48h: P. falciparum growth inhibition at 48 hours (one generation); P. falciparum luciferase growth in erythrocytes, 48 h; Potency, µM (series often up to 28.7 µM), usual class: inhibitors; hit rate 5.9% among 310,000; AID 504832
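Read-out is firefly luciferase luminescence from an integrated reporter in P. falciparum, so falling signal marks reduced parasite growth. Infected erythrocytes were at 2% hematocrit and 0.1% parasitemia (final) in Albumax-supplemented RPMI 1640.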
Pf growth 96h: P. falciparum growth inhibition at 96 hour, primary screen for plastid delayed-death inhibitors; P. falciparum luciferase reporter growth, 96 h; Potency, µM (highest dose often 28.7 µM), actives largely listed as inhibitors; hit rate 6.9% among 320,000; AID 504834
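P. falciparum expressing integrated firefly luciferase, in erythrocytes at 2% hematocrit, 0.05% parasitemia, incubated with compounds 96 h at 37 C, 5% CO2. Growth inhibition read as loss of luminescence; two-generation exposure targets delayed-death apicoplast inhibitors.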
MARV entry inh: blocks Marburg virus binding to or entry into cells | Marburg virus pseudotyped entry inhibition, cell reporter | Potency, µM (top dose mostly 37.8 µM), actives largely listed as inhibitors | hit rate 1.8% among 300,000 | AID 540276; calls by dose curve; tested in HEK293 cells
LASV entry inh: inhibitors of Lassa virus binding or cell entry; Lassa virus pseudotype entry inhibition, cell reporter; Potency, µM (doses to about 37.9 µM), hits mostly inhibitors; hit rate 1.2% among 300,000; calls by dose curve; tested in HEK293 cells; note: nearly all actives have a fitted effect of over 50% in size
Shiga toxin inh: blocks Shiga toxin action in Vero cells. Vero cells, Shiga toxin protein synthesis inhibition reporter. inhibition, % at 38.7 µM. hit rate 9.2% among 290,000. AID 2315; in the data active = inhibition mostly above about 28%, no sharp cut-off; inactive = mostly below about 43%
CHX counter: affects cycloheximide protein synthesis inhibition readout, counter-screen; max response, %; hit rate 12% among 300,000; cell reporter, cycloheximide protein synthesis inhibition counterscreen; AID 2314; in the data active = max response mostly above about 13%, no sharp cut-off; inactive = mostly below about 14%; note: read at 38.3 µM for the half of the compounds with a filed dose
A number is an active result; 0 = inactive; ? = inconclusive; - = no result shown; [ ] = remark or other dose. Compounds with a hit are over-represented: about 19% of the library has one in this group of screens. Unless noted, calls come from the whole dose curve; as a rule, active = well fitted inhibition curve with a large enough effect; inconclusive = small, poorly fitted or top-dose-only effect, or another doubt; inactive = no such curve, though single readings can be large or run the other way.

SMILES | Pf growth 48h | Pf growth 96h | MARV entry inh | LASV entry inh | Shiga toxin inh | CHX counter
COc1ccccc1NC(=O)Nc1nnc(CC(=O)Nc2ccccc2)s1 | ? | 0 | - | - | 0 | 0
O=C(CCCn1cnc([N+](=O)[O-])n1)Nc1cccc2ccccc12 | 0 | ? | 0 | 0 | 0 | 0
O=C1CCC2=C(CCCC2=O)N1 | 0 | 0 | 0 | 0 | 0 | 0
Cc1c(Br)c([N+](=O)[O-])nn1C(C)C(=O)N1CCc2ccccc2C1 (stereo not drawn) | 0 | 0 | - | - | 30 | 27
c1ccc(C2=Nn3c(nnc3-c3ccccn3)SC2)cc1 | - | 0 | 0 | 0 | 0 | 0
Cc1ccc(N(Cc2ccccc2)C(=O)c2cc(S(=O)(=O)N3CCOCC3)ccc2F)cc1 | 12µM | ? | ? | ? | - | -
COc1ccc(-c2csc(NC(=O)c3ccoc3C)n2)cc1 | 0 | 0 | 0 | ? | 153 | 41
Cc1ccc(-c2nc3[nH]c(=O)cc(NC(=O)C(C)C)n3n2)cc1 | 0.29µM | 0.083µM | - | - | 0 | 0
COc1ccc2c(c1O)-c1cccc3c1C(C2)N(C)CC3 (stereo not drawn) | - | - | 1µM | - | - | -
O=C(Nc1ccc(Cl)cn1)c1cccc(S(=O)(=O)N2CCCC2)c1 | 0 | 0 | 0 | ? | 41 | 14
O=C(c1cc(F)ccc1F)C1CCCN(C(=O)c2ccc(F)cc2Cl)C1 (stereo not drawn) | 0 | 1.17µM | ? | ? | 0 | 0
Cc1cccc(C(C)C)c1-n1nnnc1-c1ccccc1 | 10µM | 0[5.75 µM] | ? | 0 | 0 | 0
CC(C)CNC(=O)c1ccccc1NC(=O)c1ccc(CSc2ccccc2)cc1 | 13µM | 10µM | 0 | 0 | 0 | 0
COc1ccc(CCC(=O)OCC(=O)Nc2sccc2C(N)=O)cc1 | ? | 0 | - | - | - | -
COc1cc(C(=O)Nc2ccc(NC(=O)C3CC3)nc2)cc(OC)c1OC | 0 | ? | 0 | 0 | 0 | 0
N=c1oc2ccccc2cc1C(=O)Nc1ccccc1 | 0 | ? | ? | ? | 116 | 46
COc1ccc(C(=O)Nc2ccc(Cl)cc2C(=O)NCc2ccco2)cc1OC | 10µM | 0 | ? | ? | 55 | 43
CCCCC1=CC2=C(c3ccco3)C(=O)C(C)(OC(=O)c3ccc(OC)cc3)C(=O)C2=CN1CCN1CCOCC1 (stereo not drawn) | ? | 10µM | 0 | - | 0 | 0
O=C(N/N=C/c1ccc(OC(=O)c2cccs2)cc1)c1ccc(F)cc1 | 0 | 0 | 0 | 0 | 0 | 0
N#CC[C@H](Cc1ccccc1)N1CCN(CCc2ccccc2)CCC1=O | 0 | 3.7µM | - | - | 0 | 0
COc1cccc(CNC(=O)C(c2ccc(Cl)cc2)C(C)C)c1 (stereo not drawn) | 9.28µM | 6.57µM | 0 | 0 | 0 | 0
Cc1ccc(C)c(-c2cc(C(=O)Nc3sc(C)c(C)c3C(N)=O)c3ccccc3n2)c1 | ? | 10.4µM | ? | ? | 0 | 0
CCCCCSc1nnc2c(n1)[nH]c1c(C)cccc12 | - | - | 0 | ? | - | -
C(=N\Nc1nc2ccccc2[nH]1)/c1ccc2c(c1)OCO2 | 0.465µM | ? | ? | ? | 87.5 | 35.2
CCC(c1nnnn1C(C)(C)CC)N(CCCN1CCOCC1)Cc1cc2cccc(C)c2[nH]c1=O (stereo not drawn) | - | ? | 0 | 0 | 0 | 0
SMILES | Pf growth 48h | Pf growth 96h | MARV entry inh | LASV entry inh | Shiga toxin inh | CHX counter
COc1ccc2[nH]c(=O)c(CN(C(=O)c3cccc(Cl)c3)c3cccc(C)c3)cc2c1 | - | - | 0 | 0 | - | -
COc1ccc(Cn2c(CO)cnc2SCc2ccc(F)cc2)cc1 | - | - | - | 0 | - | -
CCOc1ccc(NCc2nnc(SCC(=O)Nc3cc(C)on3)n2-c2ccc(OC)cc2)cc1 | 13µM | ? | 0 | ? | 0 | 0
CCCOC(=O)/C(=C\C=C\c1ccccc1)NC(=O)c1ccccc1 | 0 | 0 | ? | 0 | 0 | 16.2
COc1ccccc1N1CCN(C(=O)c2c(C)noc2C)CC1 | 0 | 0 | 0 | 0 | 0 | 0
CN(Cc1cccs1)C(=O)CSc1nc(N)cc(N)n1 | 0 | 0 | 0 | ? | 0 | 0
CCOc1ccc(NC(=O)C[n+]2ccc(N(C)C)cc2)cc1 | 0.66µM | ? | 0 | 0 | 0 | 0
CCCCOC(=O)Nc1nnc(-c2ccccc2OC)s1 | ? | ? | 0 | 0 | 0 | 0
CCOc1cccc(CN2CCC(n3nccc3NC(=O)c3ccc4c(c3)OCO4)CC2)c1 | ? | 0 | 0 | 0 | 0 | 0
Cc1ccc(C2CC(c3ccccc3)=NN2C(=S)Nc2ccccc2)o1 (stereo not drawn) | - | ? | ? | 4µM | 0 | 0
C=CCOC(=O)C1=C(C)NC(SC)=C(C#N)C1c1cccs1 (stereo not drawn) | ? | ? | ? | 0 | 0 | 0

Bioassay records as filed in PubChem.
